The text below walks through data of PubChem BioAssay.

Assay [1] in a line: optical density shifts of acrAB sulA E. coli – strain DRC41, OD650, 48 h, E. coli filamentation inducer project, primary screen (AID 1152).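 Also: E. coli MC1000 strain DRC41 lacking acrAB efflux pump and sulA.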 The settings on record: higher = more signal, called active from +8 up or from −8 down.
Assay [2] can be described thus: probe aLefty1 binding on compound microarray – biochemical, small-molecule microarray, 635/667 nm fluorescence, primary screen (AID 1153).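 Also: score merges spot fluorescence with signal-to-noise ratio from the scanned slide images.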 The settings on record: higher = more signal.
Assay [3] in a line: plasmodial surface anion channel blockers, osmotic lysis – cell-based, P. falciparum Indochina, OD700, 1 h, primary screen (AID 1154). The settings on record: P. falciparum Indochina infected RBC osmotic lysis, higher = more signal, called active from +8 up or from −8 down.
Assay [4] can be described thus: plasmodial surface anion channel blockers, osmotic lysis – cell-based, P. falciparum Indochina, OD700, 2 h, primary screen (AID 1155).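 Also: lysis reports solute entry through the parasite surface anion channel PSAC.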 The settings on record: P. falciparum Indochina infected erythrocytes, higher = more signal, called active from +8 up or from −8 down.
Assay [5] in a line: changes in parasitized red cell lysis, either direction – P. falciparum Indochina, OD700, 3 h, PSAC antagonist project, primary screen (AID 1156). The settings on record: P. falciparum-infected erythrocytes, osmotic lysis, higher = more signal, called active from +8 up or from −8 down.
The nature of assay [6]: plasmodial surface anion channel blockers, osmotic lysis – cell-based, P. falciparum Indochina, OD700, 18 h, primary screen (AID 1157). The settings on record: P. falciparum Indochina infected erythrocytes, osmotic lysis OD700, 18 h; higher = more signal, called active from +8 up or from −8 down.
A short description of assay [7]: S6 kinase pathway phospho-S6 level changes – cell-based, A549, cytoblot, luminescence, serum-stimulated, primary screen (AID 1158).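 Also: serum-stimulated A549 lung adenocarcinoma cells; signal is phosphorylated S6 detected by cytoblot immunostaining with HRP secondary.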 The settings on record: 5 h, higher = more signal.
Assay [8] has as its target NADPH oxidase 2 (Homo sapiens) (UniProt P04839). Put plainly: compounds shifting NOX2 Amplex Red fluorescence – cell-based, HEK293-NOX2, PMA-stimulated, NOX inhibitor project, primary screen (AID 1159). Also: test concentration not given here. The settings on record: 45 min, higher = more signal, called active from +8 up or from −8 down.
Assay [9] has as its target NADPH oxidase 4 (Homo sapiens) (UniProt Q9NPH5). Put plainly: compounds shifting NOX4 Amplex Red fluorescence – cell-based, HEK293-NOX4, tetracycline-induced, NOX inhibitor project, primary screen (AID 1160). The settings on record: HEK293-NOX4, Amplex Red H2O2 fluorescence, 45 min; higher = more signal, called active from +8 up or from −8 down.
For assay [10], the target named is NADPH oxidase 5 (Homo sapiens) (UniProt Q96PH1). Kind of assay: compounds shifting NOX5 Amplex Red fluorescence – cell-based, HEK293-NOX5, NOX inhibitor project, primary screen (AID 1161). The settings on record: HEK293-NOX5, ionomycin, 45 min, higher = more signal.
Chain of NADPH oxidase 5 (Homo sapiens) (Q96PH1 whole entry, looked up): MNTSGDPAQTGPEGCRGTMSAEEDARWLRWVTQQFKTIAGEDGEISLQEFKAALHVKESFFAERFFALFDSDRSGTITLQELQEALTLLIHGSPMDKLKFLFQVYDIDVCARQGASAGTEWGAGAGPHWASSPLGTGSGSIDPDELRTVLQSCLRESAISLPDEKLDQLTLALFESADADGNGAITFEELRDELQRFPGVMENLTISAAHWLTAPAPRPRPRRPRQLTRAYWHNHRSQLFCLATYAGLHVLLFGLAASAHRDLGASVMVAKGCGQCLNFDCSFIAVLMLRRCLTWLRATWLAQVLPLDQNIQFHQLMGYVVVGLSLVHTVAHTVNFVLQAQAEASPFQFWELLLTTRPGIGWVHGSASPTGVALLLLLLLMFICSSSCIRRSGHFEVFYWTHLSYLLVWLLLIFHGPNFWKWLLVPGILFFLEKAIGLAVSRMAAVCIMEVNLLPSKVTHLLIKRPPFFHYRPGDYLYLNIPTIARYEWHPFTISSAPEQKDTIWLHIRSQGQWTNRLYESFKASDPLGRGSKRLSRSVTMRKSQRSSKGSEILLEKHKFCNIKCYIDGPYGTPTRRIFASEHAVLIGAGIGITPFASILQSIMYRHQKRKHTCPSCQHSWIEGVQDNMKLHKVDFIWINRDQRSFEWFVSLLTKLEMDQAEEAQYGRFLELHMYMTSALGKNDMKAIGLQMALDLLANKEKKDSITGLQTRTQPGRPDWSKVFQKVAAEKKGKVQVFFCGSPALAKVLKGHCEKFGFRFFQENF
Assay [11] can be described thus: compound effects on lung adenocarcinoma cell viability – A549, calcein-AM fluorescence, 48 h, basal, profiling panel (AID 1162). Also: test concentration not given here. The settings on record: higher = more signal.
Assay [12] can be described thus: compound effects on differentiated 3T3-L1 adipocyte viability – cell-based, 3T3-L1 adipocytes, calcein-AM fluorescence, 48 h, basal, profiling panel (AID 1163). Also: test concentration not given here. The settings on record: 3T3-L1 adipocytes viability, higher = more signal.
The nature of assay [13]: compound effects on hepatocellular carcinoma cell viability – HepG2, calcein-AM fluorescence, 48 h, basal, profiling panel (AID 1164). Also: test concentration not given here. The settings on record: higher = more signal.
A short description of assay [14]: compound effects on multiple myeloma cell viability – MM1S, calcein-AM fluorescence, 48 h, basal, profiling panel (AID 1165).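 Also: viability of MM1S multiple myeloma cells under basal unstimulated conditions; test concentration not given here.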 The settings on record: higher = more signal.
A short description of assay [15]: calcein-AM signal in unstimulated myeloma cells – cell-based, calcein-AM fluorescence, 48 h, PK04 Diversity Set, profiling panel (AID 1166).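 Also: cells grown under basal conditions without added stimulus; test concentration not given here.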 The settings on record: RPMI8226 myeloma viability, higher = more signal.
Assay [16] can be described thus: JC-1 mitochondrial signal, unstimulated HepG2 cells – cell-based, JC-1 fluorescence, 24 h, 100 nL compound, profiling panel (AID 1167). Also: test concentration not given here. The settings on record: HepG2 mitochondrial potential, higher = more signal.
The nature of assay [17]: JC-1 mitochondrial signal, unstimulated adipocytes – cell-based, JC-1 fluorescence, 3T3-L1 adipocytes, 24 h, 100 nL compound, profiling panel (AID 1168). Also: test concentration not given here. The settings on record: JC-1 mitochondrial fluorescence, higher = more signal, called active from +8 up or from −8 down.
Assay [18] in a line: JC-1 mitochondrial signal, unstimulated myeloma cells – cell-based, JC-1 fluorescence, RPMI8226, 24 h, 100 nL compound, profiling panel (AID 1169). Also: test concentration not given here. The settings on record: JC-1 mitochondrial potential fluorescence, higher = more signal.
Assay [19] is described as follows: JC-1 mitochondrial signal, unstimulated MM1S myeloma – cell-based, JC-1 fluorescence, 24 h, 100 nL compound, profiling panel (AID 1170). Also: test concentration not given here. The settings on record: MM1S mitochondrial potential, higher = more signal.
Assay [20] in a line: resazurin metabolic signal in A549 cells – cell-based, resazurin fluorescence, 24 h, PK04 Diversity Set, profiling panel (AID 1171). Also: test concentration not given here. The settings on record: A549 viability, higher = more signal, called active from +8 up or from −8 down.

SMILES strings stand for the structures. Activity calls are given as the source filed them.

Chain of NADPH oxidase 2 (Homo sapiens) (P04839 whole entry, looked up): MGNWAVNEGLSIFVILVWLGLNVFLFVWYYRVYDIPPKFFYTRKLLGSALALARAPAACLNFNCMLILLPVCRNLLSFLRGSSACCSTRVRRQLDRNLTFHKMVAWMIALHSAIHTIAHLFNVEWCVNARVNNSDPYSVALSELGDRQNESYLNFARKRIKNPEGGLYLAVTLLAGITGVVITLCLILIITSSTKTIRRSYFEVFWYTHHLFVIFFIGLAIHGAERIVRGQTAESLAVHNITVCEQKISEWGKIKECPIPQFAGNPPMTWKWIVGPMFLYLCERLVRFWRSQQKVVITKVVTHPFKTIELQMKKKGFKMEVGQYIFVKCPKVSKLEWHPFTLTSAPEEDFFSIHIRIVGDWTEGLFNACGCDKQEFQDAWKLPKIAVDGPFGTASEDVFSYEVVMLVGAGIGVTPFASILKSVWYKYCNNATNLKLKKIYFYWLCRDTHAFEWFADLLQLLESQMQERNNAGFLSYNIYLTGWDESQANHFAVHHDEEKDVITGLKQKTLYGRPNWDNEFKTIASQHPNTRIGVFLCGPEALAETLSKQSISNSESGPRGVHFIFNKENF
Chain of NADPH oxidase 4 (Homo sapiens) (Q9NPH5 whole entry, looked up): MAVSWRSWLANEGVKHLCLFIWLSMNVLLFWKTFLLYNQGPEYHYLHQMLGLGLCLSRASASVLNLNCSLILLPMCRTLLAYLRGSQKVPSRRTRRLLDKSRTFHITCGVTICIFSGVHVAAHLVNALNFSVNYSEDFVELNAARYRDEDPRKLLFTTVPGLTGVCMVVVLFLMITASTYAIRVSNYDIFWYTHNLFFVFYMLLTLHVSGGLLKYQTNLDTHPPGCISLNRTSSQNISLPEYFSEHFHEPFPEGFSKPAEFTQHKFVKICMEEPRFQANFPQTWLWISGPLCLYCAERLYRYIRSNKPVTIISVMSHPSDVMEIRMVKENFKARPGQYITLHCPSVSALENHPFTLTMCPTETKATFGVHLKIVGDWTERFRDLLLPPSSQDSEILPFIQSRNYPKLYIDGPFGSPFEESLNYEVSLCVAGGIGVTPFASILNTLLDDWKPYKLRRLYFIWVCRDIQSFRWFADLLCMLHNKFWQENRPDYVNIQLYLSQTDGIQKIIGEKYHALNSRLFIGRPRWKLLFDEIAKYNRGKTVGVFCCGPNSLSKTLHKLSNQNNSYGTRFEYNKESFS

Turning to `COCOc1ccc(Br)cc1C(=O)[C@@H]1O[C@H]1c1cccc(OC)c1`, the z-score in assay [1] was 0.467 (inactive); in assay [3] it was 5.75 (inactive); in [4] it was 1.12 (inactive); in [5] it was -0.23 (inactive); in [6], 0.248 (inactive); in assay [7], -0.291. Besides, the z-score in assay [8] is 1 (inactive); in assay [9] it was -0.575 (inactive); in assay [10], -1.92; in assay [11] it was 0.131; in [12], 0.314; in assay [13] it was -0.418. The z-score is -2.86 in assay [14]; -1.51 in [15]; -1.39 in assay [16]; -0.276 (inactive) in [17]; -0.724 in [18]; -0.261 in assay [19]. The z-score in assay [20] was -0.486 (inactive). In assay [2], this molecule displayed a composite z-score of -0.0662.

With `CCOC(=O)[C@H](CC(C)C)NC(=O)CCC1CC(OC(=O)NCc2cccc3ccccc23)CC2(CCCC(COC(=O)NCCC(C)C)O2)O1` (stereo not given in full), the z-score is -0.64 (inactive) in assay [1]; 22.7 (active) in assay [3]; 6.81 (inactive) in [4]; -0.861 (inactive) in assay [5]; 0.78 (inactive) in [6]; 2.49 in assay [7]. Also, the z-score was 0.902 (inactive) in assay [8]; 0.777 (inactive) in assay [9]; 0.389 in assay [10]; 2.25 in assay [11]; 0.944 in [12]; 0.312 in [13]. Moreover, the z-score was -3.2 in assay [14]; -1.05 in [15]; 0.162 in assay [16]; 0.199 (inactive) in [17]; -0.17 in assay [18]; -1.27 in [19]. Besides, in [20], the z-score was 0.169 (inactive). In assay [2], the composite z-score turned out to be 0.185.

As to `CO[C@H]1COC(=O)CC=C[C@H](C)[C@@H](OC)COC(=O)[C@H](C)COC(=O)CC=C[C@@H]1C`, the z-score in assay [1] is 0.79 (inactive); in [3] it was -0.0428 (inactive); in assay [4] it was 0.202 (inactive); in assay [5], 0.523 (inactive); in assay [6], 0.13 (inactive); in assay [7], 0.333. The z-score in assay [8] is -0.165 (inactive); in assay [9], 0.297 (inactive); in assay [10], -0.12; in [11] it was 0.389; in assay [12], -0.376; in assay [13], 1.05. In addition, the z-score was 0.199 in assay [14]; -1.03 in assay [15]; 1.86 in [16]; 0.352 (inactive) in assay [17]; -0.316 in assay [18]; -0.326 in [19]. In addition, the z-score in assay [20] was -0.132 (inactive). Further, the composite z-score in assay [2] is -0.146.

Regarding `CC(C)=CCCC(C)=CCON=C1C[C@@H](O)[C@@H](O)[C@@H]2[C@@H]3C(=O)N(Cc4ccccc4)C(=O)[C@@H]3CC[C@H]12`, the z-score was -0.169 (inactive) in assay [1]; 4.49 (inactive) in assay [3]; -0.206 (inactive) in [4]; 0.957 (inactive) in [5]; -0.748 (inactive) in assay [6]; -0.352 in assay [7]. The z-score in [8] was 1.51 (inactive); in [9], 0.913 (inactive); in [10], -2.3; in [11], -0.424; in assay [12], 0.753; in [13] it was -0.908. Besides, the z-score was -0.13 in assay [14]; -1.41 in [15]; 1.66 in assay [16]; -0.468 (inactive) in assay [17]; 0.394 in assay [18]; -0.0142 in [19]. Also, the z-score in assay [20] was 0.539 (inactive). Also, in [2], the composite z-score is -0.0197.
